Measured values taken from PubChem BioAssay (NCATS).
The source made the active and inactive calls. The call rests on the fitted dose curve; in most records, active means well fitted inhibition curve with a large enough effect; inconclusive means small, poorly fitted or top-dose-only effect; inactive means no such curve, though single readings can be large or run the other way.

Experiment: qHTS assay for measurement of the activity of small molecule inhibitors on Zika virus induced Caspase-3 activity in human astrocytoma cells (AID 1224859)
Conditions: SNB-19 ZIKV-induced caspase-3/7, luminescence, 6 h; series mostly up to 45.7 µM
Excerpt: National Center for Advancing Translational Sciences [NCATS]
Johns Hopkins University School of Medicine
Increase in the Caspase-3 activity indicates an activation of apoptosis cell death pathway caused by Zika virus infection in certain types of neuronal cells including human neural progenitor cells (hNPCs), astrocytes, and astrocytoma cell line (SNB-19). This cell-based caspase-3 activity assay measures the increased caspase-3 activity in the astrocytoma cell line (SNB-19) after a 6-hour Zika virus infection with a luminescence readout. A decrease in the luminescence signal in this assay by small molecule treatment indicates an inhibitory effect of that small molecule on the Zika virus induced caspase-3 activity that may correlate with its effect on reduction of Zika virus caused cell death.
The medium for SNB-19 cells is composed of RPMI 1640 (ATCC, Cat.# 30-2001), 10% fetal bovine serum (FBS) (GE healthcare Life Sciences, Cat.# SH30071.03), and 1% Pen/Strep (Gibco, Cat.# 15140-122). A Caspase-Glo 3/7 assay kit (catalog number G8092; Promega, Madison, WI) was used to detect caspase-3 activity induced by Zika virus infection in human cells. The reagent mixture was reconstituted as described in the protocol from the manufacturer. Polystyrene tissue culture treated and PDL coated white plates were obtained from Greiner Bio-One (Monroe, NC). Cells were seeded in 384- or 1536-well assay plates and cultured at 37 C with 5% CO2 for 16 to 20 hours. The typical cell seeding density in the 1536-well plate assay is 250 cells/well in 3ul medium for SNB-19 cells in tissue culture treated plates. Compounds were added to cells and incubated for one hour before addition of ZIKV solution to cells (2 FFU/cell). After incubation at 37 C with 5% CO2 for 6 hours, the reagent mixture of Caspase-Glo 3/7 assay kit was added to each well, followed by incubation at room temperature for 30 minutes. The luminescence intensity of the assay plates was measured using a ViewLux plate reader (PerkinElmer). Data were normalized by using the cell-containing wells without ZIKV as a negative control (0% induction of caspase 3/7 activity) and wells containing ZIKV infected cells (Caspase-3 activity induced) as a positive control (100% induction of caspase 3 activity). The percentage inhibitions of the increased Caspase-3 activity by small molecule inhibitors were then calculated.

Structure (SMILES) | outcome
NCCCNCCSP(=O)(O)O | inactive
Brc1c(NC2=NCCN2)ccc2nccnc12 | inactive
CCc1cccc(N(C)C(N)=Nc2cccc3ccccc23)c1 | inactive
CN(C)C(=O)Oc1cccc([N+](C)(C)C)c1 | inactive
CC(C)[N+](C)(CCOC(=O)C1c2ccccc2Oc2ccccc21)C(C)C | inactive
NC(=Nc1ccccc1)Nc1ccccc1 | inactive
OC(CCN1CCCCC1)(c1ccccc1)C1CCCCC1 (stereo not given) | inactive
NC(=O)N1c2ccccc2C=Cc2ccccc21 | inactive
C(=C\c1ccccc1)/CN1CCN(C(c2ccccc2)c2ccccc2)CC1 | inactive
Fc1ccc(C(c2ccc(F)cc2)N2CCN(C/C=C/c3ccccc3)CC2)cc1 | inactive
CCCCNc1c(C(=O)OCC)c(C)nc2c1cnn2CC | inactive
CCOC(=O)C1=C(C)NC(C)=C(C(=O)OC)C1c1cccc([N+](=O)[O-])c1 (stereo not given) | inactive
CNC1(C)C2CCC(C2)C1(C)C (stereo not given) | inactive
CCN(CC)CCNC(=O)c1cc(S(C)(=O)=O)ccc1OC | inactive
COCCCC/C(=N\OCCN)c1ccc(C(F)(F)F)cc1 | inactive
Cc1cc(C)c(/C=C2\C(=O)Nc3ccccc32)[nH]1 | inactive
O=C(CCNNC(=O)c1ccncc1)NCc1ccccc1 | inactive
CN/C(=C\[N+](=O)[O-])NCCSCc1ccc(CN(C)C)o1 | inactive
CN1CCN(C2=Nc3ccccc3Oc3ccc(Cl)cc32)CC1 | inactive
Cc1nc2c([nH]1)c(=O)n(C)c(=O)n2Cc1ccco1 | inactive

Structure (SMILES) | outcome
NC(=O)c1cn(Cc2c(F)cccc2F)nn1 | inactive
Cc1nnc(SCC2=C(C(=O)O)N3C(=O)[C@@H](NC(=O)Cn4cnnn4)[C@H]3SC2)s1 | inactive
CC(=O)Nc1nnc(S(N)(=O)=O)s1 | inactive
CCN1CCc2nc(N)oc2CC1 | inactive
CN(C)CCCN1c2ccccc2Sc2ccc(C(F)(F)F)cc21 | inactive
Cc1cccc(C)c1NC(=O)C(C)N (stereo not given) | inactive
CC1=NS(=O)(=O)c2cc(Cl)ccc2N1 | inactive
CN=C(NC#N)NCCSCc1nc[nH]c1C | inactive
CCO/C([O-])=N/c1c[n+](N2CCOCC2)no1 | inactive
CCOC(=O)C1=C(C)NC(C)=C(C(=O)OC)C1c1cccc(Cl)c1Cl (stereo not given) | inactive
CCN1CCC[C@H]1CNC(=O)c1c(O)c(Cl)cc(Cl)c1OC | inactive
CC(=O)[C@@]1(O)CC[C@H]2[C@@H]3CCC4=CC(=O)CC[C@]4(C)[C@H]3CC[C@@]21C | inactive
C[N+](C)(C)CCOC(=O)CCC(=O)OCC[N+](C)(C)C | inactive
Cc1nc2sccn2c(=O)c1CCN1CCC(=C(c2ccc(F)cc2)c2ccc(F)cc2)CC1 | inactive
CN(C)CCCN1c2ccccc2Sc2ccccc21 | inactive
CC(C(=O)O)c1ccc(CC2CCCC2=O)cc1 (stereo not given) | inactive
C=CCc1ccccc1OCC(O)CNC(C)C (stereo not given) | inactive
CCCCCCCC/C=C\CCCCCCCC(=O)NCc1ccc(O)c(OC)c1 | inactive
CCCOc1ccccc1-c1nc2n[nH]nc2c(=O)[nH]1 | inactive
COCC(=O)O[C@]1(CCN(C)CCCc2nc3ccccc3[nH]2)CCc2cc(F)ccc2[C@@H]1C(C)C | inactive
